Laboratory results from PubChem BioAssay (EPA / NIEHS).
The source made the active and inactive calls. The calls were made as follows: active = hit-call score of the fitted dose curve at least 0.9, where 1 is the maximum; inactive = score below 0.9.

Legend:
[1] = APR_HepG2_CellCycleArrest_24hr: Apredica 24-hour HepG2 Assay for Cell Cycle Arrest (AID 2282905); conditions: imaging, actives raise or lower the signal;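 also: cell cycle arrest scored as ratio of 2N to 4N nuclear DNA content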
How it was run: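 Cell cycle arrest is scored from nuclear DNA content measured by high-content imaging of Hoechst 33342-stained HepG2 cells following 24-hour treatment at ten concentrations up to 200 uM, with DMSO as baseline.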

[2] = APR_HepG2_StressKinase_1hr: Apredica 1-hour HepG2 Assay for Stress Kinase (AID 2282906); conditions: HepG2 stress kinase (phospho-c-Jun) imaging, actives raise or lower the signal
How it was run: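 HepG2 cells dosed 0.39-200 uM (0.5% DMSO) for 1 h, then formaldehyde-fixed. Stress kinase read by phospho-c-Jun immunofluorescence using high-content imaging; bidirectional fit vs DMSO.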

[3] = APR_HepG2_CellLoss_24hr: Apredica 24-hour HepG2 Assay for Cell Loss (AID 2282908); conditions: high-content imaging;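 as to AC50: fit in both directions so a hit may be cell loss or gain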
How it was run: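 Cell number is quantified by fluorescence imaging of Hoechst 33342-stained nuclei following dosing at 0.39–200 uM in 0.5% DMSO. Curves are fitted in both directions from the DMSO baseline.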

[4] = APR_HepG2_MitoticArrest_24hr: Apredica 24-hour HepG2 Assay for Mitotic Arrest (AID 2282910); conditions: high-content imaging, actives raise or lower the signal
How it was run: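 HepG2 human liver cells were exposed to compounds at 0.39–200 uM (10 concentrations, duplicate) in 0.5% v/v DMSO for 24 hr, then fixed and immunostained for phospho-histone H3 with Hoechst 33342. Mitotic arrest came from HCS fluorescent imaging, fitted bidirectionally against DMSO.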

[5] = APR_HepG2_MitoMembPot_24hr: Apredica 24-hour HepG2 Assay for Mitochondrial Membrane Potential (AID 2282911); conditions: imaging, actives raise or lower the signal
How it was run: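 Human hepatoma HepG2 cultures received ten compound concentrations up to 200 uM for 24 hr. Membrane-potential dye signal, captured by automated fluorescence microscopy, was scored for gain or loss against DMSO controls.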

[6] = APR_HepG2_MitoMass_24hr: Apredica 24-hour HepG2 Assay for Mitochondrial Mass (AID 2282912); conditions: high-content imaging, actives raise or lower the signal
How it was run: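 The liver line HepG2 was dosed in duplicate across a 0.39–200 uM series, with final DMSO held at 0.5% v/v, and harvested at 24 hr. High-content imaging measured mitochondrial dye staining.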

[7] = APR_HepG2_p53Act_24hr: Apredica 24-hour HepG2 Assay for p53 Activation (AID 2282913); conditions: high-content imaging, actives raise or lower the signal;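 also: p53 protein immunofluorescence averaged per cell in HepG2 with Hoechst nuclei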
How it was run: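 Automated fluorescence imaging quantifies p53 immunostaining in HepG2 cells after a 24 hr exposure (0.39–200 uM, duplicate, 0.5% DMSO). Nuclei are located by Hoechst 33342 staining.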

[8] = APR_HepG2_CellCycleArrest_72hr: Apredica 72-hour HepG2 Assay for Cell Cycle Arrest (AID 2282914); conditions: high-content imaging, actives raise or lower the signal
How it was run: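 Cell cycle arrest in HepG2 was scored from nuclear DNA content after 72 hr compound treatment (0.39–200 uM). Activity, either gain or loss, was fitted against the DMSO baseline.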

[9] = APR_HepG2_P-H2AX_72hr: Apredica 72-hour HepG2 Assay for H2AX Phosphorylation (AID 2282916); conditions: imaging, actives raise or lower the signal;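 also: phospho-histone H2A.x immunostain intensity per cell marking DNA damage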
How it was run: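 Following 72 hr treatment with 0.39–200 uM compound, HepG2 cells were formaldehyde-fixed, permeabilized and stained for phospho-H2A.x; signal was measured by high-content imaging and fitted bidirectionally against DMSO controls.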

[10] = APR_HepG2_MitoMembPot_72hr: Apredica 72-hour HepG2 Assay for Mitochondrial Membrane Potential (AID 2282917); conditions: imaging, actives raise or lower the signal
How it was run: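 HepG2 cells exposed 72 h to compounds at 0.39–200 uM (0.5% v/v DMSO, duplicates); MitoTracker Red CMXRos 250 nM loaded 30 min before 3.7% formaldehyde fixation, imaged by HCS fluorescence. Bidirectional fit versus DMSO.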

[11] = APR_HepG2_MicrotubuleCSK_72hr: Apredica 72-hour HepG2 Assay for Microtubule CSK Stabilty (AID 2282919); conditions: HepG2 microtubule cytoskeleton, high-content imaging, actives raise or lower the signal
How it was run: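 HepG2 human liver cells were dosed for 72 h at ten concentrations from 0.39 to 200 uM in duplicate (0.5% v/v DMSO final). Fixed, permeabilized cells were immunostained for alpha-tubulin (Cy5) with a Hoechst counterstain and imaged at 20x.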

[12] = APR_HepG2_P-H2AX_24hr: Apredica 24-hour HepG2 Assay for H2AX Phosphorylation (AID 2282920); conditions: high-content imaging, actives raise or lower the signal
How it was run: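 Signal comes from a FITC-labeled secondary detecting phospho-histone H2A.x in fixed HepG2 cells, quantified by automated imaging at 20x. Dosing ran 24 hr across 0.39–200 uM with 0.5% v/v DMSO.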

[13] = APR_HepG2_StressKinase_72hr: Apredica 72-hour HepG2 Assay for Stress Kinase (AID 2282921); conditions: HepG2 stress kinase (phospho-c-Jun) imaging, actives raise or lower the signal
How it was run: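 Fluorescence intensity of Cy3-tagged anti-phospho-c-Jun antibody, quantified per cell from Hoechst-defined nuclei across six images per well, served as the read-out following 72 h exposure (0.39–200 uM, 0.5% v/v DMSO).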

[14] = APR_HepG2_StressKinase_24hr: Apredica 24-hour HepG2 Assay for Stress Kinase (AID 2282922); conditions: HepG2 stress kinase (phospho-c-Jun) imaging, actives raise or lower the signal
How it was run: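 HepG2 cells exposed 24 hr to compound at 0.39–200 uM (10 concentrations, duplicate), 0.5% v/v DMSO final. Fixed in 3.7% formaldehyde, permeabilized with Triton X-100, immunolabeled for phospho-c-Jun with Hoechst 33342; HCS fluorescence imaging, bidirectional fit versus DMSO.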

[15] = APR_HepG2_p53Act_72hr: Apredica 72-hour HepG2 Assay for p53 Activation (AID 2282923); conditions: high-content imaging, actives raise or lower the signal;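 also: average cellular p53 protein immunofluorescence intensity in HepG2 cells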
How it was run: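 HepG2 monolayers receive test compounds in duplicate at ten concentrations (0.39 through 200 uM) for 72 hr. They are then formaldehyde-fixed, antibody-labelled for p53, Hoechst-stained and imaged, with activity fitted bidirectionally versus DMSO.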

[16] = APR_HepG2_MitoMass_72hr: Apredica 72-hour HepG2 Assay for Mitochondrial Mass (AID 2282924); conditions: high-content imaging, actives raise or lower the signal;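 also: MitoTracker Red CMXRos stain intensity per cell imaged as mitochondrial mass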
How it was run: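 HepG2 cells were exposed for 72 hr to compounds at 0.39–200 uM (ten concentrations, duplicate, 0.5% v/v DMSO final). Live cells were stained with 250 nM MitoTracker Red CMXRos for 30 min, then fixed in 3.7% formaldehyde and imaged by HCS fluorescence.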

[17] = APR_HepG2_MicrotubuleCSK_24hr: Apredica 24-hour HepG2 Assay for Microtubule CSK Stabilty (AID 2282909); conditions: HepG2 microtubule cytoskeleton imaging, actives raise or lower the signal
How it was run: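 Steps: dose HepG2 for 24 h (0.39–200 uM, 0.5% DMSO); fix 30 min in 3.7% formaldehyde at room temperature; permeabilize; stain alpha-tubulin 60 min; image microtubule cytoskeleton at 20x. Signal change fitted in both directions relative to DMSO.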

[18] = APR_HepG2_CellLoss_72hr: Apredica 72-hour HepG2 Assay for Cell Loss (AID 2282915); conditions: high-content imaging
How it was run: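 HepG2 cells were exposed for 72 hr to compounds at 0.39–200 uM (ten concentrations, duplicate) in 0.5% v/v final DMSO. Nuclei were stained with Hoechst 33342 after 3.7% formaldehyde fixation, imaged at 20x, and counted; fits bidirectional versus DMSO.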

[19] = APR_HepG2_NuclearSize_24hr: Apredica 24-hour HepG2 Assay for Nuclear Size (AID 2282907); conditions: high-content imaging, actives raise or lower the signal
How it was run: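 Compounds in DMSO (final 0.5%) were added to human HepG2 hepatoma cells at ten concentrations up to 200 uM for 24 hr. Fixed nuclei were stained with Hoechst 33342, and nuclear diameter was quantified from automated images.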

[20] = APR_HepG2_MitoticArrest_72hr: Apredica 72-hour HepG2 Assay for Mitotic Arrest (AID 2282918); conditions: high-content imaging, actives raise or lower the signal
How it was run: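 Mitotic arrest in HepG2 is scored from phospho-histone H3 staining after 72 hr dosing across 0.39–200 uM, with DMSO at 0.5% v/v. Nuclei are identified by Hoechst 33342 and fluorescence intensity is quantified per cell.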

Measured: AC50

CSC(=O)c1cccc2nnsc12
not listed: [17] | [18] | [19] | [20]
inactive: all other assays above

COC(=O)c1ccccc1S(=O)(=O)NC(=O)Nc1nc(OC(F)F)cc(OC(F)F)n1
not listed: [4] | [19] | [20]
inactive: all other assays above

CC(C)(C)[C@@H](O)[C@@H](Cc1ccc(Cl)cc1)n1cncn1
active: [5] 15.8 µM
not listed: [2] | [17] | [18]
inactive: all other assays above

C=CCOC(Cn1ccnc1)c1ccc(Cl)cc1Cl (centres undefined)
active: [3] 55.8 µM | [18] 78.2 µM | [11] 43.1 µM
not listed: [2] | [19] | [20]
inactive: all other assays above

CCNc1nc(N)nc(Cl)n1
not listed: [4] | [18] | [19] | [20]
inactive: all other assays above

CCCN(CCC)c1c([N+](=O)[O-])cc(C(F)(F)F)c(N)c1[N+](=O)[O-]
active: [2] 75.8 µM | [5] 32.1 µM | [18] 33 µM | [11] 51.2 µM
not listed: [19]
inactive: all other assays above

N#CSCSc1nc2ccccc2s1
active: [1] 29.6 µM | [2] 33.3 µM | [3] 42.9 µM | [10] 25.2 µM
not listed: [4] | [7] | [15] | [17] | [18] | [19]
inactive: all other assays above

c1ccc2[nH]c(-c3cscn3)nc2c1
not listed: [2] | [7] | [15] | [17] | [18] | [20]
inactive: all other assays above

C#CCOC(=O)[C@@H](C)Oc1ccc(Oc2ncc(Cl)cc2F)cc1
not listed: [2] | [17] | [18] | [20]
inactive: all other assays above

Oc1ccc(C(c2ccc(O)cc2)C(Cl)(Cl)Cl)cc1
active: [3] 135 µM | [18] 33.4 µM
not listed: [2] | [17] | [20]
inactive: all other assays above

N[C@@H](Cc1cc(I)c(Oc2ccc(O)c(I)c2)c(I)c1)C(=O)O
not listed: [2] | [4] | [17] | [18]
inactive: all other assays above

C[C@]12C[C@H](O)[C@H]3[C@@H](CCC4=CC(=O)CC[C@@]43C)[C@@H]1CC[C@@H]2C(=O)CO
inactive: [17] | [4] | [6] | [8] | [11] | [13] | [14] | [15]
active: [1] 114 µM | [19] 109 µM | [3] 65.3 µM | [5] 82.9 µM | [7] 86.2 µM | [9] 34.5 µM | [10] 120 µM | [12] 96.6 µM | [16] 148 µM

O=C(Nc1ccc([N+](=O)[O-])cc1Cl)c1cc(Cl)ccc1O
active: [1] 0.0918 µM | [3] 0.332 µM | [4] 0.784 µM | [6] 2.63 µM | [7] 1.49 µM | [8] 0.463 µM | [10] 1.06 µM | [20] 0.238 µM | [11] 0.0444 µM | [12] 1.8 µM
inactive: [19] | [5] | [9] | [13] | [14] | [15] | [16]

COC(=O)c1ccc(CNS(C)(=O)=O)cc1S(=O)(=O)NC(=O)Nc1nc(OC)cc(OC)n1
not listed: [2] | [4] | [18] | [20]
inactive: all other assays above
